# High-throughput results from PubChem BioAssay.
# HUVEC tox IL1B: HUVEC cytotoxicity counter-screen, IL-1B stimulated; HUVEC cell count loss, Hoechst imaging; cell count reduction, % at 2 µM; 0.41% of 94,000 active;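 active = cell count reduction more than 3 SD above the screen-wide mean, cut at about 70% in these data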;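 also: normalized per plate to untreated control cells as the no-loss baseline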
# NFkB transloc pot: enhances IL-1B driven NFkB nuclear translocation. HUVEC IL-1B NFkB p65 nuclear translocation imaging. activation, % at 2 µM. 0.3% of 94,000 active. AID 819;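 active = activation above 40%, about the mean plus 3 SD, also judged a hit on visual image review; inconclusive = activation above 40% but not a hit on visual review; inactive = activation not above 40% and no visual hit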;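 also: percent activation is computed from the nuclear over cytoplasmic p65 intensity ratio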
# Cav32 inh: human Cav3.2 channel inhibition, primary screen; O95180; Cav3.2-expressing cells, Fluo-4 calcium fluorescence FDSS; stronger effect = lower value; B-score at 10 µM; 4% of 100,000 active; AID 449739;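 active = single-dose well whose peak fluorescence ratio is a statistical outlier from its plate by either plate-standardised score or position-corrected B-score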
# NFkB transloc inh: blocks IL-1B driven NFkB nuclear translocation in HUVEC cells. HUVEC IL-1B NFkB p65 nuclear translocation imaging. inhibition, % at 2 µM. 0.43% of 94,000 active. AID 796;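 active = inhibition above about 30% together with a positive call from visual inspection of the well image, limit read from the data; inconclusive = inhibition above a set limit but visual check negative; inactive = inhibition not above a set limit, visual check negative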;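 also: nuclear over cytoplasmic p65 intensity ratio measured by imaging; 0% = IL-1B stimulated DMSO wells and 100% = unstimulated DMSO wells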
# * = called active by the depositor; ? = inconclusive; . = not tested or not shown. Shown are actives, neighbours in structure and some others; about 4.4% of the full set was active somewhere.
SMILES,HUVEC tox IL1B,NFkB transloc pot,Cav32 inh,NFkB transloc inh
C=C(C)Cn1c(SCC(=O)O)nnc1-c1ccccc1,14,-2,0.54,2
CCOC(=O)N1CCC2(CC1)C(C#N)=C(N)Oc1c2c(C)nn1-c1cccc(Cl)c1,11,14,-0.24,-14
O=C(CCn1c(=O)c2ccccc2n(CC(=O)NC2CCCC2)c1=O)NCCc1ccc(Cl)cc1,1,-11,0.51,11
c1ccc(-c2nnc(-c3cccc(-c4nnc(-c5ccccc5)o4)c3)o2)cc1,11,-9,.,9
CCOc1ccc2nc(SCC(=O)N(C)C)[nH]c2c1,-8,23,-0.036,-23
O=C(Nc1ncc(Br)s1)C(Cc1ccccc1)n1cccc1 (stereo not drawn),-7,34,-4.5*,-34
CC(=O)Nc1ccc(S(=O)(=O)N2CCCN(S(=O)(=O)c3ccc(NC(C)=O)cc3)CC2)cc1,4,16,.,-16
CC1=C(C#N)C(Nc2ccc(C)cn2)(C(F)(F)F)C(=O)N1 (stereo not drawn),-20,-10,0.49,10
O=C(CCSc1nc2ccccc2o1)N1CCOCC1,-13,27,-0.1,-27
CC1CCN(C(=O)Cn2c(=O)n(Cc3ccc4c(c3)OCO4)c(=O)c3ccccc32)CC1,1,-3,-2.4,3
O=C(Nc1ccccc1)C1C2CCC3C(CCC21)C3(Cl)Cl (stereo not drawn),-9,-3,-2.5,3
Cc1cc(CNC(=O)C2(C(F)(F)F)C/C(=C\Cc3ccccc3)CCCO2)nn1C (stereo not drawn),.,.,0.47,.
CCN(CC)CCn1c(NCc2nc3ccccc3n2Cc2ccccc2)nc2ccccc21,.,.,-4.2*,.
CC(C)CC(=O)CN1C(=O)C2(OCCO2)c2ccccc21,77*,12,-0.38,-12
CCOC(=O)C1CCCN(Cc2cc(Br)ccc2OC)C1 (stereo not drawn),.,.,-0.13,.
COc1cccc(-c2csc(N3CCN(C(=S)Nc4ccccc4)CC3)n2)c1,-19,-8,-0.056,8
O=c1c2ccccc2nc(N2CCN(c3ccccc3)CC2)n1Cc1ccccc1,-3,9,-5.4*,-9
CCOc1ccc(C2=NNC(c3cccs3)=Nc3ccc(OC)cc32)cc1OCC,-12,30,-8.1*,-30
C=CCn1c(SCC(=O)NCCCC)nc2scc(-c3ccco3)c2c1=O,6,6,-2.7*,-6
C#CCOCCOCCOCCNc1nc(N2CCOCC2)nc(N2CCN(C(=O)[C@H](C)n3cc(CCCN=C(N)N)nn3)CC2)n1,.,.,0.69,.
O=S(=O)(c1cccc(S(=O)(=O)N2CCC(Cc3ccccc3)CC2)c1)N1CCOCC1,-10,?,-5.9*,-42
COc1cccc(CNc2cccc3cccnc23)c1O,.,.,-2.7,.
O=C(c1c(O)c2ccccc2oc1=O)C1CCCCC1,-5,0,-0.64,0
CCC(C)(C)n1nnnc1C(c1cccnc1)N1CCN(c2cccc(C(F)(F)F)c2)CC1 (stereo not drawn),-4,19,-5.1*,-19
O=C1Nc2ccccc2C(O)(C(=O)NCc2ccc3c(c2)OCO3)N1c1ccc(Cl)c(Cl)c1 (stereo not drawn),11,-4,-0.044,4
SMILES,HUVEC tox IL1B,NFkB transloc pot,Cav32 inh,NFkB transloc inh
S=C(NCCC(c1ccccc1)c1ccccc1)Nc1ccc(Cl)cc1,4,2,-3*,-9
Clc1ccc(C(c2nnnn2C2CCCC2)N2CCN(c3nc4ccccc4s3)CC2)cc1 (stereo not drawn),-35,-10,-8.1*,10
Cc1ccc(C2=CC(c3ccc(C)cc3)n3ncnc3N2)cc1 (stereo not drawn),.,.,-0.62,.
Cc1ccc(C)c(NC(=O)CCc2ccc(S(=O)(=O)NC3CCCCC3)cc2)c1,-15,7,-2.6,-7
Cc1ccc2c(C(=O)CN3CCN(C4CCCCC4)CC3)c(C)[nH]c2c1,92*,19,2,-19
CC(C)CCNC(=O)NC(=O)CSc1nnc(COc2ccccc2Cl)o1,-21,-3,-4.8*,3
Clc1ccc(-c2noc(CSc3nnc(-c4ccncc4)n3-c3ccccc3)n2)cc1,-18,-3,-4.9*,3
Clc1ccc(C(c2nnnn2CCc2ccccc2)N2CCSCC2)cc1 (stereo not drawn),-3,1,-6.8*,-1
COc1ccc(S(=O)(=O)NCc2ccco2)c2ccccc12,.,.,-4.2*,.
O=C(c1ccco1)N1CCN(CC(O)Cn2c3ccccc3c3ccccc32)CC1 (stereo not drawn),16,0,-4.8*,0
CC(C)(C)c1ccc(CN(Cc2ccccc2)C(c2ccccn2)c2nnnn2C(C)(C)C)cc1 (stereo not drawn),-4,3,-3,-3
CCOC(=O)CCN(Cc1cccs1)S(=O)(=O)c1ccc(Cl)cc1,-58,20,-3.1,-20
CCn1c(SCC(=O)NNC(=O)c2ccccc2)nnc1-c1ccncc1,-42,-9,0.26,9
CCc1ccc(/C=C/C(=O)C2C(=O)c3ccccc3C2=O)cc1,17,-2,-3.8*,2
C=C(C)C(=O)N1CC2(CC(c3cccc(NC(=O)CCCCC)c3)=NO2)C[C@H]1C(N)=O (stereo partly drawn),.,.,-0.0096,.
COc1cccc2c1nc(C)c1cc(C)oc12,9,21,0.059,-21
CCC1(C)CC(CCNS(=O)(=O)c2ccc(C)cc2)(c2ccc(C)cc2)CCO1 (stereo not drawn),-12,-3,-5.3*,3
CCOC(=O)c1cnc2c(c(C)nn2C)c1Oc1ccc(Cl)cc1,-21,5,-6.7*,-5
COc1ccc(N2CCN(C(c3ccccc3OC)c3nnnn3C3CCCC3)CC2)cc1 (stereo not drawn),.,.,-5.9*,.
N#CC1=C(N)S[C@@H](C(=O)c2ccc(F)cc2)[C@@H]1c1cccs1,26,21,-4.7*,-21
COC(=O)c1ccccc1NC(=O)/C=C/c1cc(OC)c(OC)c(OC)c1,-1,9,-1.3,-9
CCN(CCCNC(=O)CNC(=O)Cn1cnc2ccccc2c1=O)c1cccc(C)c1,.,.,-3.9*,.
CCOC(=O)Cc1csc(NC(=O)COc2ccc(N(C)S(=O)(=O)c3cccs3)cc2)n1,.,.,-4.7*,.
CCCn1c(SCC(=O)Nc2ccccc2-c2ccccc2)nnc1-c1ccoc1C,.,.,-5.9*,.
CCCCNC(=O)c1onc(CSc2ccccn2)c1C(=O)NCCCC,.,.,-1.9,.
SMILES,HUVEC tox IL1B,NFkB transloc pot,Cav32 inh,NFkB transloc inh
O=c1[nH]c2ccccc2n1CCCN1CCN(C(c2ccccc2)c2ccccc2)CC1,.,.,-5*,.
CC(Nc1nc(N2CCCCC2)nc2ccccc12)c1ccccc1 (stereo not drawn),-19,-4,-7*,4
Cc1cc(C)cc(-n2c(C)cc(/C=N/NC(=O)CSc3ncccn3)c2C)c1,-6,14,-6.8*,-14
CCOC(=O)c1c(NC(=O)CSc2nnnn2C)sc(C)c1-c1ccc(C)cc1,.,.,-4.5*,.
O=C1c2ccccc2C(=O)N1CCCCN1CCN(CCCCN2C(=O)c3ccccc3C2=O)CC1,14,14,.,-14
COc1ccc(CN(C(=O)CSc2nnc(-c3ccccc3F)o2)c2ccc(F)cc2)cc1,-15,?,-4.8*,-46
CCN(CCNC(=O)C1CCN(Cc2nc(-c3cccc(Cl)c3)oc2C)CC1)c1ccccc1,-3,-2,-6.9*,2
